Screening results from PubChem.
Compounds with a hit are over-represented: about 4.9% of the library has one in this group of screens.
NALP1 inh: NALP1 inhibition; 280,000 tested, 0.61% active; S. cerevisiae NALP1/ASC/caspase-1 growth, X-gal OD620, 72 h; inhibition, % at 10 µM; in the data active = inhibition mostly above about 24%, no sharp cut-off; inactive = mostly below about 32%
TIM10 inh: inhibits growth of TIM10 yeast strain; S. cerevisiae TIM10 strain growth, BacTiter-Glo luminescence, 24 h; inhibition, % at 10 µM; 330,000 tested, 1.4% active; AID 463195;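 active = inhibition of 40% or more at the single tested concentration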;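 also: wild-type TIM10 isogenic control strain grown at permissive 25 °C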
tim23-1 inh: growth inhibitors of tim23-1 mutant yeast; S. cerevisiae tim23-1 growth, BacTiter-Glo luminescence, 24 h; inhibition, % at 20 µM; 330,000 tested, 1.3% active; AID 463212;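 active = growth inhibition of the mutant yeast at or above 50%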;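 also: temperature-sensitive mutant grown at 25 °C; plate controls were DMSO-treated mutant yeast for no effect and medium wells lacking yeast for full effect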
tim10-1 inh: tim10-1 yeast growth inhibition | S. cerevisiae tim10-1 ts strain growth, BacTiter-Glo, 24 h | inhibition, % at 20 µM | 330,000 tested, 2.2% active;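 active = inhibition of at least 40%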;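 also: mutant grown at 25 °C; 0% = DMSO wells with yeast and 100% = wells holding no yeast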
NLRP3 yeast inh: blocks the NALP3 inflammasome reconstituted in yeast; Yeast reconstituted NLRP3/ASC/caspase-1, beta-gal luminescence, 24 h; inhibition, % at 10 µM; 330,000 tested, 0.39% active;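 active = inhibition of 50% or more; inactive = inhibition below 50%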;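 also: plate controls were induced DMSO wells for no effect and uninduced yeast grown without galactose for full effect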
SKKanGAS inh: inhibitors of SKKanGAS S. pyogenes growth in kanamycin (SK-promoter or general growth effect). BacTiter-Glo, 6 h. inhibition, % at 7.5 µM. 300,000 tested, 1.3% active. AID 1662;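 active = mean replicate score, as percent of positive control median, at least 50; inconclusive = mean below 50 but one replicate at or above 50; inactive = mean and every replicate below 50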;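 also: strain carries kanamycin resistance gene driven by streptokinase promoter and grows in 40 µg/ml kanamycin; loss of luminescence reflects streptokinase promoter inhibition or plain growth inhibition; 0% = median of DMSO wells and 100% = positive control at its reference dose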
tim10-1 confirm: tim10-1 yeast growth inhibition, confirmed | S. cerevisiae tim10-1 ts strain growth, BacTiter-Glo, 24 h | 7,400 tested, 56% active | AID 463213 | shares compounds with tim10-1 inh | inhibition, % at 20 µM;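 active = inhibition of yeast growth at or above a set limit in either of two repeat tests at 20 µM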;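 also: tim10-1 mutant grown at permissive 25 °C to find synthetic lethal compounds; 0% = DMSO yeast wells and 100% = medium wells without yeast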
tim10 confirm: TIM10 yeast growth inhibition, confirmed; shares compounds with TIM10 inh; S. cerevisiae tim10 strain growth, BacTiter-Glo luminescence, 24 h; inhibition, % at 10 µM; 4,600 tested, 63% active;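 active = inhibition of yeast growth at or above a set limit in either of two replicates at 10 µM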;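 also: this counterscreen used the strain with wild-type TIM10; 0% = yeast with DMSO and 100% = medium wells lacking yeast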
Starred values were filed as active, the others as inactive; i = inactive; ? = inconclusive; / = no result given.

SMILES	NALP1 inh	TIM10 inh	tim23-1 inh	tim10-1 inh	NLRP3 yeast inh	SKKanGAS inh	tim10-1 confirm	tim10 confirm
Cc1ccc(C(=O)N2CCc3ccccc32)o1	22	5	7	-5	41	3	/	/
CCOC(=O)c1sc(NC(=O)C2CCC2)cc1C	6	55*	49	44*	20	-6	42*	36*
CCc1nnc(NC(=O)C(NC(=O)c2ccccc2Cl)C(C)C)s1 (stereo not given)	-1	7	-6	4	-3	-1	/	/
CC(=O)Nc1ccc(C(=O)OCc2ccccc2Cl)cc1	38	42*	36	54*	17	4	26	34*
Cc1ccc(C)c(NC(=S)NC(NC(=O)/C=C/c2ccccc2)C(Cl)(Cl)Cl)c1 (stereo not given)	36	-14	0	9	22	19	/	/
O=C(Cc1ccccc1[N+](=O)[O-])OCC(=O)c1ccccc1Br	/	10	33	12	9	/	/	/
O=c1[nH]c(SCc2ccc(Cl)cc2)nc2ccccc12	-6	16	11	18	-5	-1	/	/
CCC(C)N(CC(=O)Nc1cccc(C)c1C)C(=O)CCl (stereo not given)	-5	54*	45	53*	13	-2	47*	46*
CCOC(=O)C1CCN(C(=O)c2ccc(OCC(=O)Nc3cccc(C(F)(F)F)c3)c(OC)c2)CC1	/	59*	46	55*	16	5	66*	63*
CC(C)CC(=O)NC(c1ccccc1Cl)c1c(O)ccc2ccccc12 (stereo not given)	22	-3	16	3	6	46	/	/
COc1ccc(CCN2CC(C(=O)OCC(=O)NC(C)c3cccc(Cl)c3)CC2=O)cc1OC (stereo not given)	/	13	2	3	7	/	/	/
CCN(Cc1ccccc1)C(=O)c1ccc2c(=O)n3c(nc2c1)CCC3	/	7	0	10	3	18	/	/
COc1ccc(N2CCN(C(=O)c3ccc(Br)cc3)CC2)c([N+](=O)[O-])c1	14	53*	45	54*	40	7	48*	63*
COc1ccc(N2CCN(C(=O)c3ccc(C)cc3)CC2)c([N+](=O)[O-])c1	43	14	29	6	5	-1	/	/
COc1cc(/C=N/NC(=O)C(=O)/C=C2\NC3(CCCC3)Cc3ccccc32)ccc1O	-17	47*	45	52*	-10	21	22	4
CCN(CC)CCn1c2ccccc2c2cnc(N)c(C#N)c21	5	86*	41	67*	10	18	73*	86*
O=C(Nc1cccc(C(F)(F)F)c1)c1cccnc1NCCc1ccccc1	17	43*	40	44*	12	29	30*	-5
Oc1ccccc1/C=N/Nc1cccc2cccnc12	-4	50*	38	41*	31	36	37*	35*
COc1cc(C2C=C(Nc3ccccc3)C(=O)N2c2ccccc2)ccc1O (stereo not given)	5	19	21	42*	27	-1	11	/
Cc1ccc(-n2c(-c3cccc(C)c3)n[nH]c2=S)cc1	-13	46*	31	43*	11	-2	15	16
CCOC(=O)c1ccc(NC(=O)CSC2=NN3CCCC(=O)N=C3S2)cc1	13	-7	6	10	8	-9	/	/
CCOC(=O)N1CCN(C(=O)COC(=O)CSc2ccc([N+](=O)[O-])cc2)CC1	/	-11	5	-14	5	-2	/	/
C[C@H](NS(=O)(=O)c1c(Cl)cccc1Cl)C(=O)NNC(=O)COc1ccccc1F	/	-3	-7	4	4	/	/	/
CN1/C(=C\C(=S)Nc2ccccc2)C(C)(C)c2ccccc21	3	48*	34	51*	9	-11	47*	56*
Cc1cccc(-c2c3c(nc4c2c(=O)n(C)c(=O)n4C)-c2ccccc2C3O)c1 (stereo not given)	/	3	13	14	1	4	/	/
SMILES	NALP1 inh	TIM10 inh	tim23-1 inh	tim10-1 inh	NLRP3 yeast inh	SKKanGAS inh	tim10-1 confirm	tim10 confirm
CCn1c2ccccc2c2cc(NC(=O)C(=O)N3CCOCC3)ccc21	-6	-5	-1	-9	5	-6	/	/
C=CCc1cccc(/C=N/NC(=O)c2ccccc2OC)c1O	12	57*	40	49*	5	32	31*	38*
NC(=S)Nc1cccc2cc3ccccc3cc12	15	40*	44	40*	26	18	26	32*
Oc1ccccc1CN1CCC(C(O)(c2ccccc2)c2ccccc2)CC1	36	51*	19	43*	11	-10	36*	41*
Cc1c(C(=O)NCC2CCCO2)oc2c(Cl)cccc12 (stereo not given)	/	6	17	18	18	-5	/	/
Cc1ccc(-n2cccc2C(=S)N=P(N(C)C)(N(C)C)N(C)C)cc1	6	46*	26	41*	42	7	26	14
O=C1CCCC/C=C\C[C@H](CC(=O)N(CCO)Cc2ccccc2)C(=O)NCCO1	/	-2	4	1	18	/	/	/
Cn1c(SCC(=O)NCC2CCCO2)ncc(C(=O)Nc2ccc(Cl)cc2)c1=O (stereo not given)	/	10	17	12	15	18	/	/
O=C(/C=C/c1cccc(OCc2ccccc2)c1)c1cccnc1	26	65*	37	57*	7	4	50*	52*
O=c1[nH][nH]c(-c2ccccc2O)c1C(C[N+](=O)[O-])c1ccc(Cl)cc1Cl (stereo not given)	70*	42*	37	55*	16	27	30*	-5
CCOC(=O)Cc1csc(NC(=S)NC(=O)c2ccccc2)n1	1	51*	26	47*	3	-23	30	35*
CCCCn1c(=O)c(C(=O)N/N=C/c2ccc(F)cc2)c(O)c2ccccc21	0	11	-2	6	15	11	/	/
CC12CC3CC(C)(C1)CC(C(=O)NC1=NCCS1)(C3)C2	-22	49*	41	46*	9	39	28	35*
O=C(Nc1ccc(C(=O)N2CCN(c3ccc(Cl)cc3)CC2)cc1)C1=CSCCO1	12	47*	31	47*	15	26	48*	45*
O=C(c1ccc2[nH]c3c(c2c1)CCCC3)N1CCN(c2ccc(F)cc2)CC1	35	42*	46	41*	8	19	15	-6
